Results from PubChem BioAssay (Tox21).
Results filed as inconclusive are left out. Where a call stands in place of a potency, no number is given. Activity calls are given as the source filed them. Unless noted, the call rests on the fitted dose curve.

System: not listed separately
Test: qHTS assay to identify small molecule antagonists of the estrogen receptor alpha (ER-alpha) signaling pathway - cell viability counter screen (AID 743074);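 further: HEK293 cells carrying ER-alpha-UAS-bla reporter stimulated with 17beta-estradiol; nearly all actives have a fitted effect of over 45% in size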
Conditions: ERalpha-bla HEK293 viability, CellTiter-Glo luminescence, 18 h; series mostly up to 69.4 µM

| SMILES | Potency |
| --- | --- |
| O=C1CCCCC1C1CCCCC1 (centres undefined) | inactive |
| CC(C)NC[C@@H](O)COc1cccc2ccccc12 | inactive |
| CCCCN1C[C@H](O)[C@@H](O)[C@H](O)[C@H]1CO | inactive |
| CNCCC(Oc1ccccc1OC)c1ccccc1 (centres undefined) | inactive |
| CC(C)Nc1nc(N)nc(Cl)n1 | inactive |
| CCCCCCCCCCCCOCCOS(=O)(=O)O | inactive |
| CC(C)C(=O)OCC(C)(C)C(O)C(C)C (centres undefined) | inactive |
| CN(C)CCOc1ccccc1Cc1ccccc1 | inactive |
| CN1C(=O)CC(c2ccccc2)C1=O (centres undefined) | inactive |
| CCCC1CCC(=O)O1 (centres undefined) | inactive |
| NCCC(O)(P(=O)(O)O)P(=O)(O)O | inactive |
| CCCCCCCCCCCCCCCCOP(=O)([O-])OCC[N+](C)(C)C | inactive |
| CC(C)CCCCCCc1ccc(OCCOCCO)cc1 | inactive |
| C1CSCCS1 | inactive |
| O=C(CC(=O)C(F)(F)F)c1ccccc1 | inactive |
| C1CCOC1 | inactive |

| SMILES | Potency |
| --- | --- |
| Nc1ccc(Oc2ccc(N)c(N)c2)cc1 | inactive |
| CCCNC(C)(C)COC(=O)c1ccccc1 | inactive |
| OCc1c2ccccc2cc2ccccc12 | inactive |
| CO[C@@]1(NC(=O)CSCC#N)C(=O)N2C(C(=O)O)=C(CSc3nnnn3C)CS[C@@H]21 | inactive |
| Cc1ccc(C=O)s1 | inactive |
| O=C(Cl)c1cccc([N+](=O)[O-])c1 | inactive |
| CC(=O)N(CC(O)CN(C(C)=O)c1c(I)c(C(=O)NCC(O)CO)c(I)c(C(=O)NCC(O)CO)c1I)c1c(I)c(C(=O)NCC(O)CO)c(I)c(C(=O)NCC(O)CO)c1I (centres undefined) | inactive |
| O=C(C(Cl)Cl)N1CCOC12CCCCC2 | inactive |
| CC(C)(C)c1ccc(OC(=O)c2ccccc2O)cc1 | inactive |
| CCCCC(CC)COC(=O)COc1cc(Cl)c(Cl)cc1Cl (centres undefined) | inactive |
| CC(=O)N[C@@H](CC(C)C)C(=O)O | inactive |
| CCN(CC)CCNC(=O)COc1ccc(Cl)cc1 | inactive |
| CN1CCC[C@@H]1Cc1c[nH]c2ccc(CCS(=O)(=O)c3ccccc3)cc12 | inactive |
| Cn1cnc2c(F)c(Nc3ccc(Br)cc3Cl)c(C(=O)NOCCO)cc21 | inactive |
| C[C@@H]1CN(c2c(F)c(F)c3c(=O)c(C(=O)O)cn(C4CC4)c3c2F)C[C@H](C)N1 | inactive |
| CN1CCN(C2=Nc3ccccc3Oc3ccc(Cl)cc32)CC1 | inactive |

Target: Estrogen receptor (Homo sapiens) (UniProt P03372)
Sequence (P03372 whole entry, looked up): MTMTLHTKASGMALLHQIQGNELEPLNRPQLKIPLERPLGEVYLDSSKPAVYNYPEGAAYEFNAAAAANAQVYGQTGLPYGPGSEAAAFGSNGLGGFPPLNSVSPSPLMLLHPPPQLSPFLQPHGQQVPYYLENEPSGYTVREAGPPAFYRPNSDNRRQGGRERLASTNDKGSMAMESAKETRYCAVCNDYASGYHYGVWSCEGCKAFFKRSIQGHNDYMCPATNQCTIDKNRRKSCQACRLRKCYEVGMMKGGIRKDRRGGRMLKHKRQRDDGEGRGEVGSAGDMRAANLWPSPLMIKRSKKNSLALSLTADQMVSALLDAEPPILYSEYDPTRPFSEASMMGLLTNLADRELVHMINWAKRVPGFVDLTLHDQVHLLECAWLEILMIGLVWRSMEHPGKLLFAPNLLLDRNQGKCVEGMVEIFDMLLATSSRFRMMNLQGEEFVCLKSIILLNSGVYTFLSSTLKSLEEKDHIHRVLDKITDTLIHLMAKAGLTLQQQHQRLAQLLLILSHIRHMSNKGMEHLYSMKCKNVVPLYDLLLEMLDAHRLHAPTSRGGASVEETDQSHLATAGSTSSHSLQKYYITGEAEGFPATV
Test: qHTS assay to identify small molecule agonists of the estrogen receptor alpha (ER-alpha) signaling pathway (AID 743075);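 further: HEK293 GripTite cells with ER-alpha and UAS-driven beta-lactamase reporter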
Conditions: HEK293 ER-alpha-UAS-bla, beta-lactamase FRET ratio, 18 h; series mostly up to 70.1 µM

| SMILES | outcome |
| --- | --- |
| O=C1CCCCC1C1CCCCC1 (centres undefined) | inactive |
| CCCCN1C[C@H](O)[C@@H](O)[C@H](O)[C@H]1CO | inactive |
| CNCCC(Oc1ccccc1OC)c1ccccc1 (centres undefined) | inactive |
| CCCCCCCCCCCCOCCOS(=O)(=O)O | inactive |
| CC(C)C(=O)OCC(C)(C)C(O)C(C)C (centres undefined) | inactive |
| CCCCNc1ccc(C(=O)OCCN(CC)CC)cc1 | inactive |
| CCCc1c2oc(C(=O)O)cc(=O)c2cc2c(=O)cc(C(=O)O)n(CC)c12 | inactive |
| CC(C)CCCCCCc1ccc(OCCOCCO)cc1 | inactive |
| O=C(CC(=O)C(F)(F)F)c1ccccc1 | inactive |
| Nc1ccc(Oc2ccc(N)c(N)c2)cc1 | inactive |
| CCCNC(C)(C)COC(=O)c1ccccc1 | inactive |
| OCc1c2ccccc2cc2ccccc12 | inactive |
| CO[C@@]1(NC(=O)CSCC#N)C(=O)N2C(C(=O)O)=C(CSc3nnnn3C)CS[C@@H]21 | inactive |
| O=C(Cl)c1cccc([N+](=O)[O-])c1 | inactive |
| CC(=O)N(CC(O)CN(C(C)=O)c1c(I)c(C(=O)NCC(O)CO)c(I)c(C(=O)NCC(O)CO)c1I)c1c(I)c(C(=O)NCC(O)CO)c(I)c(C(=O)NCC(O)CO)c1I (centres undefined) | inactive |
| O=C(C(Cl)Cl)N1CCOC12CCCCC2 | inactive |
| CC(C)(C)c1ccc(OC(=O)c2ccccc2O)cc1 | inactive |
| CCCCC(CC)COC(=O)COc1cc(Cl)c(Cl)cc1Cl (centres undefined) | inactive |
| CC(=O)N[C@@H](CC(C)C)C(=O)O | inactive |
| CCN(CC)CCNC(=O)COc1ccc(Cl)cc1 | inactive |
| C[C@@H]1CN(c2c(F)c(F)c3c(=O)c(C(=O)O)cn(C4CC4)c3c2F)C[C@H](C)N1 | inactive |
| CN1CCN(C2=Nc3ccccc3Oc3ccc(Cl)cc32)CC1 | inactive |

Target: Estrogen receptor (Homo sapiens) (UniProt P03372)
Test: qHTS assay to identify small molecule agonists of the estrogen receptor alpha (ER-alpha) signaling pathway using the BG1 cell line (AID 743079; active means well fitted activation curve with a large enough effect in the repeat runs; further: nearly all actives have a fitted effect of over 20% in size; further: potency means the concentration at half of the fitted maximal effect)
Conditions: BG1Luc4E2 cells, ERE-luciferase agonist, 22 h; series mostly up to 70.3 µM

| SMILES | Potency |
| --- | --- |
| O=C1CCCCC1C1CCCCC1 (centres undefined) | inactive |
| CCCCN1C[C@H](O)[C@@H](O)[C@H](O)[C@H]1CO | inactive |
| CNCCC(Oc1ccccc1OC)c1ccccc1 (centres undefined) | inactive |
| CC(C)C(=O)OCC(C)(C)C(O)C(C)C (centres undefined) | inactive |
| CCCCNc1ccc(C(=O)OCCN(CC)CC)cc1 | inactive |
| CCCc1c2oc(C(=O)O)cc(=O)c2cc2c(=O)cc(C(=O)O)n(CC)c12 | inactive |
| CC(C)CCCCCCc1ccc(OCCOCCO)cc1 | inactive |
| O=C(CC(=O)C(F)(F)F)c1ccccc1 | 19.6 µM (active) |
| CCCCc1ccc2nc(NC(=O)OC)[nH]c2c1 | 2.27 µM (active) |
| CCCNC(C)(C)COC(=O)c1ccccc1 | inactive |
| OCc1c2ccccc2cc2ccccc12 | 54.6 µM (active) |
| CO[C@@]1(NC(=O)CSCC#N)C(=O)N2C(C(=O)O)=C(CSc3nnnn3C)CS[C@@H]21 | inactive |
| O=C(Cl)c1cccc([N+](=O)[O-])c1 | inactive |
| CC(=O)N(CC(O)CN(C(C)=O)c1c(I)c(C(=O)NCC(O)CO)c(I)c(C(=O)NCC(O)CO)c1I)c1c(I)c(C(=O)NCC(O)CO)c(I)c(C(=O)NCC(O)CO)c1I (centres undefined) | inactive |
| O=C(C(Cl)Cl)N1CCOC12CCCCC2 | inactive |
| CC(C)(C)c1ccc(OC(=O)c2ccccc2O)cc1 | 27.3 µM (active) |
| CCCCC(CC)COC(=O)COc1cc(Cl)c(Cl)cc1Cl (centres undefined) | inactive |
| CCN(CC)CCNC(=O)COc1ccc(Cl)cc1 | inactive |
| C[C@@H]1CN(c2c(F)c(F)c3c(=O)c(C(=O)O)cn(C4CC4)c3c2F)C[C@H](C)N1 | inactive |
| CN1CCN(C2=Nc3ccccc3Oc3ccc(Cl)cc32)CC1 | inactive |
